# FBW7 activator – human FBW7 E3 ligase activation, primary screen; actives 0.13% (n = 650,000); AID 1259310; normalized activity (activation), % at 26.1 µM; Q969H0; AlphaScreen FBW7–phospho-cyclin E peptide binding, activator screen; in the data active means normalized activity above about 1.9%;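 further: purified mutant Fbw7 with reduced substrate affinity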
# Target sequence (Q969H0 whole entry, looked up): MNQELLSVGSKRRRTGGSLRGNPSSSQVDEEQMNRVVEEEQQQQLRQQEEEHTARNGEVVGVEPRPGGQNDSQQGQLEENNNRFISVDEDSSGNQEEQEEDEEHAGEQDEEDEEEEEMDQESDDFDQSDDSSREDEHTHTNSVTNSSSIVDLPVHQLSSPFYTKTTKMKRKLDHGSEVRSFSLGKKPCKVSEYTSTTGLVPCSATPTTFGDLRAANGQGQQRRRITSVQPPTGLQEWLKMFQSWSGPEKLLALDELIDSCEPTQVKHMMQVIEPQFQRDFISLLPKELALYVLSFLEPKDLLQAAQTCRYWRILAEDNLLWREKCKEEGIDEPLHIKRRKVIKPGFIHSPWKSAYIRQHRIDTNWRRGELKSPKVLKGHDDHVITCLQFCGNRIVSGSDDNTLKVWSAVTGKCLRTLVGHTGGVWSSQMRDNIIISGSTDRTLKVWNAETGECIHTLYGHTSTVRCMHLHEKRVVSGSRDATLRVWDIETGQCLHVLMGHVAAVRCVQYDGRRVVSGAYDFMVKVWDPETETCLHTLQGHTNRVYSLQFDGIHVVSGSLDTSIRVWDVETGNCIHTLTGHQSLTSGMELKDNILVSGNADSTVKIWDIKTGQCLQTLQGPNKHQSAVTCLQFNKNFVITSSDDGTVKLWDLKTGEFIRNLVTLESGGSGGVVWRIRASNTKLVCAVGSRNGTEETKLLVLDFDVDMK
# MITF primary – blocks human microphthalmia-associated transcription factor. AID 1259374. AlphaScreen MITF homodimerization, bead proximity signal. O75030. inhibition, % at 2.6 µM. actives 0.91% (n = 650,000); in the data active means inhibition above about 50%;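 further: 0% = vehicle wells with protein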
# TEAD-YAP inh – TEAD-YAP interaction inhibition | HEK-TIYL cells, TEAD-Gal4/YAP UAS-luciferase luminescence | inhibition, % at 9.12 µM | actives 1.4% (n = 640,000) | AID 1259422; in the data active means inhibition above about 32%;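 further: 0% = median of test compound wells and 100% = reference inhibitor wells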
# GPR151 activ – human GPR151 activation; actives 1% (n = 650,000); PathHunter beta-arrestin GPR151 cells, luminescence; activation, % at 11.2 µM; Q8TDV0; in the data active means activation above about 4.9%;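 further: 0% = median of compound wells and 100% = cells with positive control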
# * marks the source's active call; other numbers are inactive results. Hits are enriched below; roughly 3.5% of the tested compounds scored in any of these assays.
SMILES,FBW7 activator,MITF primary,TEAD-YAP inh,GPR151 activ
CCOC(=O)c1c(N)sc(C(=O)Nc2cccc(Cl)c2)c1C,-0.1,0.9,49.8*,-7.6
CCCC(=O)NC(c1ccc(OC)c(OC)c1)c1cc([N+](=O)[O-])c2cccnc2c1O (centres undefined),-0.2,45.2,16.6,0.4
CCOc1ccc(C(Nc2ccccn2)c2ccc3cccnc3c2O)cc1 (centres undefined),-1.0,27.0,85.9*,1.1
COc1cccc(OC)c1C(=O)Nc1ccc2c(c1)OCCO2,0.3,3.5,-6.9,0.5
COc1cccc(N2CC(O)=C(c3nc4ccccc4[nH]3)C2=N)c1,-0.1,0.7,36.9*,0.9
Cc1ccc(NC(=O)CN2CCN(c3nccn3-c3cccc(Cl)c3)CC2)c(C)c1,-0.2,15.1,19.0,-0.7
O=C(c1nc2ccccn2c1CN(Cc1ccccc1)CC1CC1)N1CCOCC1,0.1,-14.7,-3.6,-0.1
CC(NCCN1CCNCC1)c1cc(C(C)(C)C)cc2c1CCC2(C)C (centres undefined),0.6,-16.8,64.0*,-0.8
Cc1ccc(S(=O)(=O)N2CCCc3ccccc32)cc1C,0.3,2.2,1.8,-0.4
Cc1cccc2nc(Cn3ccccc3=O)cn12,0.0,12.7,-1.3,0.0
CC(C)Oc1ccc(C(=O)Nc2cccc(F)c2)cc1,0.9,15.1,43.4*,-6.8
Cc1cc(C)c(C(=O)Nc2ccc3c(c2)OCCO3)c(C)c1,-0.1,-3.3,-8.1,-0.3
Cc1nc2sccn2c1-c1csc(Nc2ccc(Cl)cc2)n1,-0.1,14.3,50.1*,-0.2
O=C(Nc1ccc(F)cc1)c1cc([N+](=O)[O-])ccc1Cl,0.7,21.5,32.7*,-2.2
COCCn1c(=NC(=O)CN2C(=O)CCC2=O)sc2cc(Br)ccc21,0.1,0.5,1.2,-0.3
COc1ccc(NC(=O)Nc2cnn(Cc3ccc(Cl)cc3)c2)cc1,-0.1,4.3,11.1,0.2
CC(C)(C)c1ccc(NC(=O)N2CCc3ccccc32)cc1,-0.1,8.0,86.9*,-4.4
C/C(=N\NC(=O)c1ccc([N+](=O)[O-])cc1)c1ccc2ccccc2c1O,0.3,4.4,16.7,0.1
COc1ccc(C(=O)Nn2c(SCC(=O)Nc3ccc(C)c(Cl)c3)nc3ccccc3c2=O)cc1,0.1,7.2,75.3*,0.6
COc1ccc(C(c2nnnn2C(C)(C)C)N2CCN3CCCC3C2)cc1 (centres undefined),0.1,5.1,-6.7,-0.7
Cn1c(=N)n(CC(=O)c2cc(C(C)(C)C)c(O)c(C(C)(C)C)c2)c2ccccc21,0.3,9.4,9.4,-2.0
CN(C)c1ccc2nc3ccc(=[N+](C)C)cc-3sc2c1,19.5*,-203.6,31.6,-0.7
O=C(Nc1ccncc1)c1ccc2c(c1)C(=O)N(C1CCCCC1)C2=O,-0.1,-9.4,32.2*,-0.5
CC(=O)c1ccc(OCC(=O)NC(C)c2cnn(-c3ccccc3C)c2C)cc1 (centres undefined),0.9,14.9,34.4*,1.9
Cc1ccc(C(=O)Nc2ccc(S(=O)(=O)NCc3ccccc3)cc2)cc1,0.4,-14.5,32.1*,-1.0
SMILES,FBW7 activator,MITF primary,TEAD-YAP inh,GPR151 activ
CCOCCCNC(=O)Cn1ncc2c1-c1cc(C)ccc1OC2,-0.1,4.8,5.0,0.4
Cc1noc(C)c1C(=O)Nc1ccccc1I,-0.1,7.4,-0.7,-0.2
COc1cc([N+](=O)[O-])ccc1NC(=O)CCN1C(=O)c2ccccc2C1=O,-0.1,-1.9,5.1,-0.4
CCc1ccc(C(C(=O)NC(C)(C)C)N(CC2CCCO2)C(=O)c2csnn2)cc1 (centres undefined),0.1,16.6,5.7,-1.2
CCOC(=O)c1[nH]c(C)c(C(=O)Nc2cc(C)ccc2OC)c1C,-0.3,1.5,56.8*,1.7
COc1ccc(OCC(=O)Nc2ccc3nn(-c4ccc(OC)cc4)nc3c2)cc1,-0.1,7.3,-25.6,-1.5
COc1ccc(N(Cc2cccs2)C(=O)CCl)cc1,-0.2,7.1,22.7,-1.4
CC(C)=CC(=O)N1CCC(Oc2ccc(C(=O)NCCc3ccccc3)cc2)CC1,0.0,2.3,-6.7,-0.7
CC(C)(C)Nc1ncnc2c1cnn2-c1ccc(Cl)cc1,0.1,4.4,51.5*,2.6
Cc1ccc([N+](=O)[O-])cc1NC(=O)CCCN1C(=O)CCC1=O,0.1,-2.8,6.4,1.0
Cc1c(C(=O)NCc2cccnc2)sc2ncnc(N(C)c3ccccc3)c12,-0.1,-1.4,-7.4,-0.8
CC(C)(C)C1CCc2c(sc(NC(=O)c3ccccc3)c2C(=O)O)C1 (centres undefined),-0.1,8.7,91.0*,0.8
O=[N+]([O-])c1cc(CN2CCCCC2)c(O)c2ncccc12,-0.9,73.0*,4.2,-1.5
CCOC(=O)N1CCN(Cc2ccc3c(c2)OCO3)CC1,-0.1,-17.2,-8.9,1.0
CCC(C(=O)O)N1C(=O)/C(=C\c2ccco2)SC1=S (centres undefined),-0.1,59.3*,-6.2,0.9
C=CC(=O)Nc1ccc(Br)cc1,0.1,6.3,35.5*,-0.8
O=C(c1ccccc1)N1CCN(c2nc(-c3ccccc3)c3ccccc3n2)CC1,2.2*,9.3,-1.8,-0.4
COc1ccc(N2Cc3ccc(C(=O)NN)cc3C2)cc1,0.1,26.1,-34.8,0.4
O=C(Oc1ccc(/C=C/c2ccncc2)cc1)c1ccncc1,-0.3,-3.8,47.9*,-6.8
c1ccc(CN2CCC(Nc3cc(-c4csc5ccccc45)ncn3)CC2)cc1,-0.2,2.1,9.2,0.8
Cc1nnc(SCC(=O)c2cc(C)n(Cc3cccs3)c2C)s1,-0.1,1.7,61.9*,1.1
Cc1nc2sccn2c1C(=O)Nc1cccc(OC(F)(F)F)c1,1.9*,17.6,-5.2,0.1
COc1cc(/C=N/NC(=O)COc2ccc(Cl)cc2Br)ccc1O,0.0,13.2,5.8,0.0
O=C(c1ccccc1)c1ccc(C(=O)N2CCN(c3ccccc3)CC2)o1,-0.2,-3.6,-28.7,0.2
Cc1ccc(S(=O)(=O)N2CCN(CC3CC=CCC3)CC2)cc1 (centres undefined),0.0,33.8,1.0,0.2
SMILES,FBW7 activator,MITF primary,TEAD-YAP inh,GPR151 activ
Cc1cc2nc(-c3cccnc3SCC(=O)NCc3ccco3)[nH]c2cc1C,0.1,-6.2,36.8*,-10.9
COc1ccc(OC)c(NC(=O)c2cnccn2)c1,0.0,8.4,7.7,0.7
COc1ccc(CNC(=O)Cc2ccccc2[N+](=O)[O-])cc1,-0.2,9.8,-19.3,-5.1
CC1=CSC2=NC(=O)/C(=C/c3cc(C)n(-c4ccccc4C)c3C)C(=N)N12,-0.1,15.0,68.3*,0.0
Oc1ccc(-c2cnn3c(NCc4cccs4)ccnc23)cc1,0.0,-28.6,82.4*,-1.4
O=C(NCc1ccccc1C(F)(F)F)c1cnc2sc3ccccc3n2c1=O,0.2,2.1,5.8,0.1
Cc1cc2nc(-c3cccc(NC(=S)NC(=O)c4ccco4)c3)oc2cc1C,0.9,9.6,47.5*,-1.4
O=C(Nc1cc(C(F)(F)F)ccc1N1CCCC1)c1cc([N+](=O)[O-])ccc1Cl,-0.1,6.9,85.7*,-0.6
CNc1c(-c2nc(-c3ccc(OC)cc3)n[nH]2)nnn1Cc1ccccc1Cl,-0.1,13.0,46.3*,1.3
CN1C(=O)/C(=C/C2=Cc3ccccc3OC2)SC1=S,-0.1,-6.3,5.6,1.1

# Source: PubChem (The Scripps Research Institute Molecular Screening Center)
